HPGD block – blocks human HPGD enzyme activity. P15428. purified HPGD, NADH fluorescence kinetic, PGE2 substrate. Potency, µM, for the others: at the highest dose activity change, negative = inhibition, most hits filed as inhibitors. 150,000 tested, 4.3% active. AID 894; note: potency is the fitted concentration of half-maximal effect
Target sequence (P15428 whole entry, looked up): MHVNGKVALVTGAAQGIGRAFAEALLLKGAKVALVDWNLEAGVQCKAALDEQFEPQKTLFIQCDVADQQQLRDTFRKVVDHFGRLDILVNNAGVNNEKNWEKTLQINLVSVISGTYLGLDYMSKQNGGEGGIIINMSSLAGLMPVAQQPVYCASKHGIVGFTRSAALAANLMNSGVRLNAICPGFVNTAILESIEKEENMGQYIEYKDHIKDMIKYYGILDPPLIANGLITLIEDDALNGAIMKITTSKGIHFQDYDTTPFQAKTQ
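NADH formation kinetics: reaction with 30 uM PGE2 and 1 mM NAD+ (final), 20 nM enzyme, Tris-HCl pH 8 with Tween 20, after 15 min compound preincubation at room temperature. Fluorescence change, last versus first of five reads.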
IMPase inh – membrane-permeable compound that blocks inositol monophosphatase; CHO-M1 cells, IP1 accumulation, HTRF TR-FRET ratio; inhibition (IP1 accumulation), % at 46.1 µM; 120,000 tested, under 10 active; AID 901; active = well fitted curve in the direction sought with a large enough effect in the signal ratio, not every such curve was filed as active; inconclusive = small, poorly fitted or top-dose-only effect, or a change in a side signal; inactive = no such curve, though single readings can be large or run the other way; the % refers to the signal ratio;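 note: cells stimulated with carbachol in lithium chloride buffer; plate controls were DMSO basal wells for no effect and reference inhibitor wells for full effect; higher means more IMPase inhibition seen as more IP1 and lower FRET ratio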
Target sequence (P97697 whole entry, looked up): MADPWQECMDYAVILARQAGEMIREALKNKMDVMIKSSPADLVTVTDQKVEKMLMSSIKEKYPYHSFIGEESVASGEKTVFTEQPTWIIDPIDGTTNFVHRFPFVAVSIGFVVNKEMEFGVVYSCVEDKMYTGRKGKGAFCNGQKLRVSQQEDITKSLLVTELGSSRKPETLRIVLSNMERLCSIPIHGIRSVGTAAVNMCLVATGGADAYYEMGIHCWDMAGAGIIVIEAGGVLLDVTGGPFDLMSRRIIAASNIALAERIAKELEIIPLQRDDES
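CHO-M1, 2000 cells/well, cultured 16–30 h; cpd up to 46 uM; carbachol (50 uM solution, stimulation buffer w/ 50 mM LiCl, pH 7.4), 30 min 37C; IP-One TR-FRET, 10 min RT; Ex 320/Em 665, 620; Hill-fit AC50.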
ALDH1A1 block – ALDH1A1 (human) enzyme inhibition | Purified ALDH1A1, NADH fluorescence, propionaldehyde substrate | P00352 | 220,000 tested, 7.3% active | Potency, µM (series often up to 75.3 µM), inactives show at the top dose activity, negative = inhibition, most hits filed as inhibitors;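 note: potency is the fitted concentration of half-maximal effect; plate controls were no enzyme wells and a reference inhibitor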
Active calls of the source: *; ? = inconclusive; / = not tested or not shown; ! = a repeat was not active; [ ] = another dose, or the depositor's remark. Shown are actives, neighbours in structure and some others; about 9% of the full set was active somewhere. Unless noted, calls come from the whole dose curve; as a rule, active = well fitted inhibition curve with a large enough effect (not every such curve was filed as active); inconclusive = small, poorly fitted or top-dose-only effect, or another doubt; inactive = no such curve, though single readings can be large or run the other way. Unless noted, % is set by controls: 0 for no effect and ±100 for the full control effect.

SMILES	HPGD block	IMPase inh	ALDH1A1 block
Cc1ccc(SC(C)C(=O)N2CCC(C(N)=O)CC2)cc1 (stereo unspecified)	/	/	5%
CCCCCCCCCCCCCCCC(=O)NC[C@@H](COP(=O)([O-])OCC[N+](C)(C)C)OCC	/	9	/
N/C(CN1CCCC1=O)=N\OC(=O)c1ccccc1Cl	-14%	5	17%
O=C(CSc1nnc(-c2ccccn2)n1Cc1ccccc1)N1CCCC1	28µM*	-6	-11%
CC(O)CCC(=O)NNC(=S)Nc1ccccc1 (stereo unspecified)	/	/	-5%
CC(=O)Nc1ccc(S(=O)(=O)Nc2nc3ccccc3nc2N2CCCCCC2)cc1	-11%	2	7.1µM*
CCOC(=O)C1=C(c2ccccc2)NC(=O)NC1c1cc(Cl)c(O)c(OC)c1 (stereo unspecified)	/	/	11%
O=C(CSc1ccc2c(c1)OCCO2)NCc1ccccc1	/	/	-10%
Cc1ccc(-n2c(C)cc(C(=O)COc3cccnc3[N+](=O)[O-])c2C)cc1	-18%	8	?
Cc1ccc(CN2CCN(/N=C/c3cc(Br)cc(Br)c3O)CC2)cc1	-14%	/	?
NC(=S)N=Nc1c(O)n(Cc2ccccc2)c2ccccc12	-8%	/	2.5µM*
O=S(=O)(CCc1ccccc1)c1nnnn1-c1ccc(F)cc1Br	-3%	/	-34%
O=C(c1cc([N+](=O)[O-])ccc1Cl)N1CCN(c2ccccc2)CC1	-12%	10	?
O=c1c(O)c(-c2ccc(O)cc2)oc2cc(O)cc(O)c12	28µM*!	20	-6%[20.9 µM]
CCOc1ccc2noc3c2c1C(=O)c1ccccc1-3	-12%	7	?
CC(C)(C)c1cc(C(=O)/C=C/c2ccc(C(=O)O)cc2)cc(C(C)(C)C)c1	-19%	/	6%
COC(=O)N1C(C)=Cc2ccccc2C1CC(C)=O (stereo unspecified)	-2%	/	0%
COC(=O)C1CCN(C(c2cc(OC)c(OC)c(OC)c2)c2sc3nc(C)nn3c2O)CC1 (stereo unspecified)	-4%	6	-6%
CSc1nc(N)c2ncn([C@@H]3O[C@H](COP(=O)(O)OP(=O)(O)OP(=O)(O)O)[C@@H](O)[C@H]3O)c2n1	/	/	7%
Cc1ccccc1C(=O)c1c[nH]c(C(=O)NCc2ccco2)c1	-17%	4	20µM*
O=C(NCCO)c1cccc2c1C(=O)c1ccccc1-2	-10%	/	20µM*
COc1cccc(-c2nc(S(=O)(=O)c3ccc(C)cc3)c(N3CCCCC3)o2)c1	/	1	/
Cc1cc(Oc2ccc(=O)n(C)n2)nc(SCc2ccccc2)n1	/	/	-4%
NC1=NC(=O)/C(=C\c2cccs2)S1	-17%	-6	13%
O=C1CC(c2cccc(Cl)c2)Cc2nc(N3CCOCC3)ncc21 (stereo unspecified)	-28%	-5	-5%
SMILES	HPGD block	IMPase inh	ALDH1A1 block
COc1ccc(OC)c(NS(=O)(=O)c2ccc(NC(=O)c3ccc(NS(C)(=O)=O)cc3)cc2)c1	-14%	/	?
COc1ccc(CCNC(=O)C2CCN(S(C)(=O)=O)CC2)cc1	-13%	3	16µM*
CC(=C1C(=O)c2ccccc2C1=O)N1CCN(C/C=C/c2ccccc2)CC1	-7%	4	8.9µM*
Cc1cnc(CNc2nc(-c3cccc(NS(C)(=O)=O)c3)nc3ccccc23)cn1	/	/	10%
Cc1ccc(S(=O)(=O)n2nc(OC(=O)c3cccs3)cc2N)cc1	-12%	1	2µM*
Cc1cc(S(=O)(=O)Nc2ccc3oc4c(c3c2)CCCC4)ccc1Cl	/	3	/
CCOC(=O)c1c(/N=C/c2cccc(C)c2O)sc2c1CCN(C)C2	0%	3	-5%
CC(C)(C)NC(=O)CSc1nnc(-c2ccco2)n1Cc1ccco1	1%	-2	0%
Cn1c(=O)oc2cc(S(=O)(=O)Nc3ccc4c(c3)OCCO4)ccc21	?	?	-1%
COc1ccc(CN2CCc3cc(OC)c(OC)cc3C2)cc1O	/	/	-11%
COCC(=O)N1CCC[C@@]2(CCN(c3ccncc3)C2)C1	-3%	/	9%
Nc1nnc(SCC(=O)N2CCc3ccccc32)n1-c1ccccc1	-10%	-3	-3%
CC(=O)Oc1cccc(N2C(=O)C3C4C=CC(C4=C(C)C)C3C2=O)c1 (stereo unspecified)	-11%	-1	7.1µM*
O=C1NC(c2ccccc2)Nc2c1sc(=S)n2-c1ccccc1 (stereo unspecified)	/	/	32µM*
CCC(=O)NC(=S)NNC(=O)c1ccccc1[N+](=O)[O-]	/	/	10µM*
Cc1cccc(NC(=O)CSc2nnc3c4ccccc4n(C)c3n2)c1	/	0	/
CC1Cc2ccccc2N1C(=O)CSc1nnnn1C1CCCC1 (stereo unspecified)	-18%	4	2.5µM*
CSc1ncccc1C(=O)OCC(=O)c1cc2ccccc2o1	-12%	-2	-11%
Cc1[nH]c2ccccc2c1C(=O)CCl	/	/	0.25µM*
O=C(Nc1cccc(F)c1)c1ccccc1	32µM*	5	2%
COc1ccc(-c2nc(SCC(=O)NC3CCCC3)c(-c3ccc(F)cc3)[nH]2)cc1OC	/	16	/
Cc1ccc(N2C(=O)[C@@H]3[C@H](C2=O)[C@H]2C=C(C(=O)c4ccccc4)C=CN2[C@@H]3C(=O)c2ccc(Cl)cc2)cc1	40µM*	/	25µM*
c1ccc(-c2nc(C3CCCCC3)no2)cc1	-1%	-4	3%
COc1ccccc1OCc1nc(-c2cccc([N+](=O)[O-])c2)no1	/	/	-4%
O=C(Nc1ccc(Cl)cc1)OCc1cn(-c2ccccc2)nn1	/	/	7%
SMILES	HPGD block	IMPase inh	ALDH1A1 block
COC(=O)NC(CCc1ccccc1)C(C(C)=O)C(=O)OC (stereo unspecified)	-4%	/	7%
CC(C)(C)c1ccc(C(=O)Nc2ccc(NC(=O)c3ccc(Cl)c(Cl)c3)cc2)cc1	/	-4	/
CCCn1c(NC(=O)C2CCN(S(=O)(=O)c3cccs3)CC2)nc2ccccc21	-5%	4	?
CC(/C=N/NC(=O)CN1CCN(Cc2ccc(Cl)cc2)CC1)=C\c1ccco1	-1%	/	-9%
Cc1cc(C(=O)CSc2nnc(C3COc4ccccc4O3)n2C)c(C)n1-c1ccc(F)cc1 (stereo unspecified)	28µM*	23	?
CC(=O)c1sc(-c2ccccc2Cl)nc1C	/	/	3%
COc1cc(NC(=O)CN(C)Cc2ccc(OC(F)F)cc2)c(C)cc1[N+](=O)[O-]	/	-6	-5%
CCN(CC)CCNc1nc(-c2ccc(OC)cc2)c(-c2ccc(OC)cc2)s1	/	/	-13%
CCN(CC)S(=O)(=O)c1cccc(C(=O)N/N=C/c2ccc(OC)c(O)c2)c1	-11%	/	25µM*

Bioassay records from PubChem BioAssay.
